Only some compounds are listed: those with a hit (about 0.24% of all), similar ones and a draw of the others.
mcGAS inh: blocks mouse cGAS activity; Q8C6L5; recombinant cGAS, Kinase-Glo ATP depletion luminescence; inhibition, % at 12.5 µM; 0.15% of 160,000 active; AID 1259399;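 further: 0% = negative control wells and 100% = reference inhibitor with no enzyme activity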
hcGAS lum: inhibitors of human cGAS. inhibition, % at 12.5 µM. Q8N884. recombinant h-cGAS, ATP depletion, Kinase-Glo luminescence. AID 1259398. 0.081% of 290,000 active;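 further: 0% = vehicle reaction and 100% = reaction without DNA for no activity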
Target sequence (Q8N884 whole entry, looked up): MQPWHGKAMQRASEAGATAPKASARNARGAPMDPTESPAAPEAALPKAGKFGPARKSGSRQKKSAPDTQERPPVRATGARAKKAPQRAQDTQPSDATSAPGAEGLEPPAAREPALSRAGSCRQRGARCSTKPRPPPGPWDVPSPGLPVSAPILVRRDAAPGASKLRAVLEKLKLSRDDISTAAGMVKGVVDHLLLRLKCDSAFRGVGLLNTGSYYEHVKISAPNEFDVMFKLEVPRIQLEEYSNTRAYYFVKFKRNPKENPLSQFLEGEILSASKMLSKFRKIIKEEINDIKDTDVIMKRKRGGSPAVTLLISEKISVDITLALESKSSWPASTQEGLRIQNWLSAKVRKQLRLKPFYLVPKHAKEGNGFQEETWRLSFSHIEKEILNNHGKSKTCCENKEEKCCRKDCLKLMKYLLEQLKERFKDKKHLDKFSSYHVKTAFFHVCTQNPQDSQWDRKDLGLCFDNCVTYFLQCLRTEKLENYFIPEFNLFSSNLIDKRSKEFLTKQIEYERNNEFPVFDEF
NPYLR7 ag: activates Aedes aegypti NPYLR7 receptor; HEK293T NPYLR7/Galpha15, GCaMP6s calcium fluorescence; 0.15% of 270,000 active; activation, % at 10 µM; AID 1259423; in the data active means activation above about 40%;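 further: 0% = vehicle and 100% = reference agonist at the receptor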
Numbers without * were called inactive; x = not tested or not shown; ! = not confirmed by another sample. Unless noted, no stated cut-off is given here; in the data, active means inhibition above about 40%; inactive means the rest.

SMILES | mcGAS inh | hcGAS lum | NPYLR7 ag
O=C(NCCc1ccccc1)c1cccc(OC2CCN(Cc3ccon3)CC2)c1 | x | -2 | 7
CC(C(=O)O)n1c(O)c(C=C2C=Nc3ccccc32)sc1=S (stereo not given) | -5 | 1 | 75*
Cc1scc(C(=O)N2[C@@H]3CC[C@H]2CNC(=O)C3)c1-c1ccccc1 | -16 | -5 | 8
CC(=O)Oc1cccc2c1C(=O)c1c(OC(C)=O)cc(C(=O)O)cc1C2=O | 12 | 57* | -3
CCCCOCCOCC(=O)N1CCc2c(sc3[nH]c(=O)n(-c4cccc(OC)c4)c(=O)c23)C1 | -8 | -7 | 4
CCOc1cc(/C=C2/Oc3cc(O)ccc3C2=O)cc(Cl)c1OCC(=O)N(C)C | x | -5 | 150*
CN(Cc1ccccc1)C1=CC2=CC(=C(C#N)C#N)CCC2CC1 (stereo not given) | x | -3 | 118*
CCOc1ccc(-c2ccc(C(=O)N3CCc4cc(OC)c(OC)cc4C3c3ccccc3)s2)cc1 (stereo not given) | 4 | 2 | 12
O=C1NC(=S)SC1=Cc1ccc(Cl)cc1 | 55* | 11 | -9
COC(=O)C1CCN(S(=O)(=O)c2c(F)cc(F)cc2Br)CC1 | x | -8 | 88*
c1ccc(Cc2nnc3sc(-c4cnccn4)nn23)cc1 | x | 0 | 5
CN1C(=S)N(C2CCCCC2)C(=O)/C1=C\c1ccc2c(c1)OCO2 | -8 | -3 | 46*
COc1cccc(C=CC(=O)c2ccc(OC)c(OC)c2)c1 | 39 | -7 | -1
CCOCCC(=O)N1CCN(CC(=O)NC2CCCC(C)C2)CC1 (stereo not given) | x | -10 | 7
OCC1OC(Oc2ccccc2Cl)C(O)C(O)C1O (stereo not given) | -4 | -4 | 0
O=C1CCCC2Nc3ncnc(Cl)c3OC12 (stereo not given) | x | 6 | 77*
COc1cc(C=C(C#N)S(=O)(=O)c2ccc(F)cc2)cc(Br)c1O | x | -1 | 183*
CCN1C(=O)/C(=C2\SC(=S)NC2=O)c2ccccc21 | 35 | 7 | -21
O=C1/C(=C/c2csnn2)CCOc2cc(Br)ccc21 | 53* | -6 | 13
COc1ccc(C2=NN(C(=O)CN3CCOCC3)C(c3nc4ccccc4[nH]3)C2)cc1 (stereo not given) | 1 | 8 | 52*
Cc1ccc(-c2nnc(SCCCC(=O)NCCc3ccccc3)n2-c2ccc(C)cc2)cc1 | -4 | -4 | 5
OC[C@@H](O)C(O[C@@H]1O[C@H](CO)[C@H](O)[C@H](O)[C@H]1O)[C@H](O)[C@@H](O)CO (stereo not given in full) | x | -4 | x
CCOC(=O)CNc1ccccc1C(=O)N1CCCCCCC1 | x | -11 | 19
CC1=NNc2nc3c(c(=O)n(Cc4cc(C)ccc4C)c(=O)n3C)n2C1 | -2 | 5 | -5
COc1cc(-c2ccc(=O)n(CC(=O)Nc3cccc(C(F)(F)F)c3)n2)cc(OC)c1OC | x | -3 | 11
SMILES | mcGAS inh | hcGAS lum | NPYLR7 ag
CCOC(=O)c1c(-c2ccc(C)cc2)csc1N=Cc1nc(-c2ccccc2)oc1O | -7 | -7 | 3
CCOC(=O)C1CCN(C(=O)CCc2ccc(-c3ccc(Cl)cc3)n2-c2ccc(OC)cc2)CC1 | -8 | -2 | 1
CC(=O)Oc1ccc2c(c1OC(C)=O)C(=O)c1ccccc1C2=O | 0 | -1 | 5
Cc1nnc(SCCCNC(=O)c2ccc3cc[nH]c3c2)s1 | -11 | -10 | 5
CN1CCC=C(CCNC(=O)COc2ccccc2)C1 | -11 | -3 | 7
Cc1ccc(Cc2nc(N3CCCN(C(=O)NC4CCCCC4)CC3)c3c(C)nn(-c4ccccc4)c3n2)cc1 | -4 | -1 | 0
Cc1ccccc1CNc1ncnc2c1ncn2C1OC(CO)C(O)C1O (stereo not given) | -6 | -10 | 78*
O=C(NCc1cccc(F)c1F)c1ccc(-c2cc(-c3cccc4c3OCCO4)[nH]n2)cc1 | 105* | -5 | x
Cc1cc(O)c(C=O)c2c1C(=O)Oc1c(COC(=O)/C=C/C(=O)O)c(O)c(C(=O)O)c(C)c1O2 | 67* | 69* | x
CN(C(=O)CC1CCCC1)C1CCCC1 | x | -7 | 20
Cc1cc(C)cc(-c2nc3cc(C)ccn3c2NC(=O)CCl)c1 | 42* | -6 | -10
Nc1nc(-c2cc(I)c(O)c(I)c2)cs1 | 102* | 66* | -2
O=C(NCCCNC(=O)[C@H]1CCCN1C(=O)Cc1cccs1)c1ccccc1 | -7 | -10 | 2
Cc1ccnc(SCc2cc(=O)c(OC(=O)Cc3ccc(Cl)cc3)co2)n1 | 33 | -2 | -13
CCOc1ccc(NC(C)=O)cc1 | x | -4 | 71*!
CCC(O)C1CCCCN1Cc1ncc(Cl)n1C (stereo not given) | x | -4 | 13
COc1ccc(-c2cccc(-c3ccc(NC(=O)c4c(F)cccc4F)cc3)n2)cc1 | -4 | -2 | 1
Cc1c(C(=O)C(F)(F)F)c2ccccc2n1CC(=O)N(C)c1ccccc1 | x | -16 | 5
CN(Cc1ccc(-c2ccc(Cl)cc2)o1)C(=O)CCl | 50* | -5 | 6
O=C(O)c1ccc(C2Nc3c(F)cc(F)cc3C3C=CCC32)cc1 (stereo not given) | x | 6 | 18
COc1ccc2c(c1)OC/C(=C\c1ccc(OC)c(O)c1)C2=O | 46* | -7 | x
O=S(=O)(CCN1CCc2ccccc2C1)Oc1ccccc1 | x | -8 | 10
Cc1sc2ncnc(N/N=C\c3cccnc3)c2c1C | -7 | -4 | 0
CC(N)C(=O)Nc1nnc(-c2ccccc2)s1 (stereo not given) | -5 | -6 | -7
CN(Cc1cc(-c2ccccc2)n[nH]1)C(=O)c1cn(Cc2ccccc2Cl)nn1 | x | -8 | 6
SMILES | mcGAS inh | hcGAS lum | NPYLR7 ag
CNC(=O)C1CN(CCOc2cccc(C)c2)c2ccccc2O1 (stereo not given) | -9 | -16 | 1
Cc1nc2ccc(N)cc2s1 | 1 | 5 | 1
CCN1CCN(Cc2c(O)cc(C)c3c2O/C(=C\c2ccco2)C3=O)CC1 | -6 | -1 | 65*
COc1cccc2c1C(=O)c1ccccc1C2=O | -3 | 1 | -4
O=[N+]([O-])c1ccc2c(c1)CCN2Cc1cc2c(cc1Br)OCO2 | x | -3 | 0
Cc1ccc(NC(=O)CC(=O)N[C@H]2COC[C@@H]2N2CCCCC2)cc1 | -13 | -2 | 1
O=C1Nc2ncccc2Oc2cc(F)cc(O)c21 | x | 4 | -2
COC(=O)C1CCN(S(=O)(=O)c2cc(Br)ccc2Br)CC1 | x | 4 | 5
O=C(CCl)N1N=C(c2ccc(Cl)cc2)CC1c1ccco1 (stereo not given) | 52* | -7 | -5
CCCCCn1c(=O)c2c(nc3n2CCN3c2cc(C)cc(C)c2)n(C)c1=O | x | -2 | 140*

Screens (PubChem BioAssay)
